Compound activity deposited in PubChem BioAssay by National Center for Advancing Translational Sciences (NCATS).
Sampled rows, rich in hits. Any-hit rate of the full collection: about 3.7%.
GLP1R inv ag – GLP-1 receptor (human) inverse agonism; Potency, µM (titrated, usually from 38.3 µM), without a hit: at the top dose activity change, negative = inhibition, most hits filed as inhibitors; HEK293 GLP-1R CRE-luciferase, luminescence, 24 h; GLP-1R form is constitutively active; AID 624417; hit rate 1.6% among 410,000; further: on the % scale 0 is the no-effect control and ±100 the full control effect; nearly all actives have a fitted effect of over 55% in size
Target sequence (P43220 whole entry, looked up): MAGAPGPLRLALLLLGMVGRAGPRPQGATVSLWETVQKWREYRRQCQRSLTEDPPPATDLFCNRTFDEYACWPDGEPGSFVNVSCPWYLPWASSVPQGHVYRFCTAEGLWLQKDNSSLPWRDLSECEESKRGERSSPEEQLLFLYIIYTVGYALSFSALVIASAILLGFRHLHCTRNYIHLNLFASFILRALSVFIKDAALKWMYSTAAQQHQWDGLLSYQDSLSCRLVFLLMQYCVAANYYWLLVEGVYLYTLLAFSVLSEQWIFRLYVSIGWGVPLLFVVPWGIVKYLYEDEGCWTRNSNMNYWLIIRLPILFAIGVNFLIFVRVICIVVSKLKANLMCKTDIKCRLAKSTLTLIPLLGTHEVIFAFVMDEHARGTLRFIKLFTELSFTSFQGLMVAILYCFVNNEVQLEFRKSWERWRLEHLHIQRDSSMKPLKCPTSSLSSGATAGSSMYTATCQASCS
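Constitutively active GLP-1R drives a cAMP-responsive luciferase in stably transfected HEK293 cells; test compounds are added after overnight (12 h) attachment and left 24 hr, and signal loss in luminescence marks inhibition.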
S2 tox – reduces viability in counter-screen for ATXN expression inhibitors; S2 cells (HEK-293 line with an ATXN2-luciferase reporter) viability, CellTiter-Fluor protease fluorescence, 24 h; Potency, µM (top dose mostly 56.7 µM), hits mostly cytotoxic; hit rate 0.49% among 400,000; further: nearly all actives have a fitted effect of over 40% in size
TGFb inhibitor – inhibitors of TGF-b signaling | HepG2 CAGA-GFP TGF-b/SMAD3 reporter, GFP fluorescence, 18 h; TGF-beta stimulated, 500 pg/mL final | Potency, µM (highest dose often 46.1 µM), for inactives: top-dose activity, negative = inhibition, most hits filed as inhibitors | hit rate 1.2% among 410,000 | AID 588855; further: on the % scale 0 is the no-effect control and ±100 the full control effect; nearly all actives have a fitted effect of over 65% in size
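Inhibition of TGF-beta-driven CAGA-GFP reporter expression in HEPG2 cells is measured by cellular GFP fluorescence after 18 h stimulation with 500 pg/mL recombinant TGF-beta in 1% FBS medium at 37 degrees C.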
GLP-1R agonist – GLP-1 receptor (human) agonism | P43220 | HEK293 GLP-1R CRE-luciferase, luminescence, 4-6 h; cells express a hypersensitive GLP-1R form | Potency, µM (doses to about 45.6 µM), for inactives: at the highest dose activation, actives largely listed as activators | hit rate 0.007% among 380,000; further: % of control where 0% means no effect
ATXN2 expr inh – inhibitors of ATXN2 expression. AID 1745845. Potency, µM (series often up to 57 µM), without a hit: top-dose activity change, negative = inhibition, usual class: inhibitors. HEK-293 ATXN2-luciferase reporter, luminescence, 24 h. hit rate 0.72% among 360,000; further: on the % scale 0 is the no-effect control and ±100 the full control effect; nearly all actives have a fitted effect of over 55% in size
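qHTS (up to 57 uM final) was run with 24 h compound exposure of reporter cells at 37 °C. Each well was multiplexed: SteadyGlo luminescence measured ATXN2-luciferase expression after a fluorogenic Gly-Phe-AFC viability readout (25 uM final).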
HepG2 viability – HepG2 cytotoxicity, counter-screen for TGF-b inhibitors. HepG2 CAGA-GFP viability, ATP luminescence, 18 h. Potency, µM (doses to about 46.1 µM), for inactives: at the highest dose activity change, negative = cytotoxicity, actives largely listed as cytotoxic. hit rate 0.76% among 410,000. AID 588856
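CellTiter-Glo luminescence gave cytotoxicity after 18 hours at 37 degrees C. The cells were HepG2 CAGA-GFP in 1% FBS DMEM, stimulated with 500 pg/mL TGF-beta after compound addition. %Activity was normalised to no-cell wells (complete cell-killing) and DMSO (no toxicity), and curves were fitted and classified.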
* hit, by the source's call; i = inactive; ? = inconclusive; . = not tested or not shown. The call rests on the fitted dose curve; in most records, active means well fitted curve in the direction sought with a large enough effect; inconclusive means small, poorly fitted or top-dose-only effect, or another doubt; inactive means no such curve, though single readings can be large; an effect the other way counts as inactive or inconclusive. Potency means the concentration at half of the fitted maximal effect.

SMILES	GLP1R inv ag	S2 tox	TGFb inhibitor	GLP-1R agonist	ATXN2 expr inh	HepG2 viability
O=C(NCC1(N2CCOCC2)CCCC1)c1cnn(-c2ncc3c(n2)-c2ccccc2CC3)c1C1CC1	.	i	.	.	.	.
CC(C)C[C@@H](COCc1cccc(C(F)(F)F)c1)N1CCN(C(=O)c2ccc(C(F)(F)F)cc2)CCC1=O	?	28µM*	.	-1%	?	.
Cc1oc(-c2ccc(Cl)cc2)nc1Cn1c(=O)cc(C)c2c(C)nn(-c3ccccc3)c21	-6%	i	2%	.	2%	1%
NC1=C(Cl)C(=O)c2ccccc2C1=O	?	?	?	-4%	?	5.6µM*
CCOC(=O)C(=NCC1CCCO1)NNc1cc(Cl)ccc1Cl (stereo not drawn)	11µM*	i	20%	20%	-10%	26%
COc1ccc(CN2CCN(CCCCOc3ccc(Cl)cc3)CC2)c(OC)c1OC	7.9µM*	?	?	3%	?	-32%
CSc1ccc(-c2ccc3c(c2)CC(CNC(=O)Cn2nc(C)nc2C)O3)cc1 (stereo not drawn)	.	i	.	.	.	.
CN1C(=CC=C2C=C(I)C(=O)C(I)=C2)C(C)(C)c2ccccc21	-18%	?	-12%	8%	-18%	-8%
CCc1ccc2nc(N3CCC(C(=O)O)CC3)sc2c1	-65%	i	1%	-7%	14µM*	5%
COC(=O)c1ccc2nc(C3CCCCC3)c(CC(C)(C)C)n2c1	?	.	?	-5%	?	10µM*
COc1cc(=O)n2c(c1C(=O)N(C)C(C)c1ccco1)CCN(C(=O)c1ccc(C(C)=O)cc1)CC2 (stereo not drawn)	.	i	.	.	.	.
Cn1c(/C=C/c2ccc(Cl)cc2)c([N+](=O)[O-])c(=O)n(C)c1=O	0.79µM*	i	?	-5%	?	-55%
Cn1c(CNc2ccc(Cl)cc2)nnc1SCCN1CCCCC1	4µM*	i	10%	-13%	-4%	-29%
O=C1CC(N2CCN(c3ccccn3)CC2)C(=O)N1CC(c1ccccc1)c1ccccc1 (stereo not drawn)	13µM*	i	1%	-1%	-8%	-31%
Cc1ccnc2c(O)cccc12	.	.	3.5µM*	.	.	4µM*
O=C(Nc1ccc(C(=O)N2CCN(c3ccc(Cl)cc3)CC2)cc1)c1nsc2ccccc12	6.3µM*	i	5%	.	1%	-23%
CCC(C)NC(=O)Cn1c(=O)c2cccn2c2ccc(F)cc21 (stereo not drawn)	0%	.	3%	.	.	6%
Cc1nn(C)c(Cl)c1CN1CCOc2ccc(CN3CCC(Oc4cccnc4)CC3)cc2C1	.	i	.	.	.	.
C=C1CCN(C(C)C(=O)OCc2cccc(C)c2)S(=O)(=O)c2ccccc21 (stereo not drawn)	.	.	-22%	.	.	-8%
Cc1ccc(S(=O)(=O)N2[C@@H](c3ccc(Cl)cc3)C(C(=O)O)=CC[C@H]2c2ccc(Cl)c(Cl)c2)cc1	3.5µM*	?	?	-3%	-6%	-36%
Cc1ccc(C(=O)Nc2nc(C(N)Cc3ccc(C(F)(F)F)cc3)cs2)cc1 (stereo not drawn)	?	.	?	-5%	?	18µM*
Cc1ccccc1NC(=O)c1cc(S(=O)(=O)c2ccccc2)ccc1Cl	?	i	?	1%	-18%	-10%
COc1cc(-c2cc3nc(NCc4cccs4)ccn3n2)cc(OC)c1OC	?	?	33%	-7%	?	-2%
Cc1ccc(O/C=C2/Nn3c(nnc3-c3cc(-c4ccccc4)n[nH]3)S2)cc1	.	.	7%	.	.	2%
O=C(Nc1ccccc1Cl)c1ccc([N+](=O)[O-])o1	114%	i	?	3%	-13%	-81%
SMILES	GLP1R inv ag	S2 tox	TGFb inhibitor	GLP-1R agonist	ATXN2 expr inh	HepG2 viability
Cc1ccc(-n2cc(CNCCCn3cccn3)c(-c3cccc(C)c3)n2)cc1	?	.	?	7%	32µM*	-99%
O=[N+]([O-])c1cccc(S(=O)(=O)NCCNS(=O)(=O)c2cccc([N+](=O)[O-])c2)c1	.	i	.	5%	-18%	.
Cc1cc(C)c2cc(CN(CCN(C)C)C(=O)Nc3ccccc3Cl)c(=O)[nH]c2c1	10µM*	?	-20%	-2%	.	-3%
CCCCOc1ccc(-c2cc(C(=O)NNC(=S)NCC)c3ccccc3n2)cc1	0%	?	?	-15%	?	8.9µM*
Cc1ccc(-c2nnc(CSc3nnc(COc4ccccc4)n3-c3ccccc3)o2)cc1	10µM*	?	-22%	3%	8%	-31%
Cn1c(=S)c2[nH]c(SCCN3CCCC3)nc2n(C)c1=O	5.6µM*	i	?	-5%	.	-10%
CCCCOC(=O)C1CN(c2ccccc2)N=C1C(=O)OCC (stereo not drawn)	10µM*	i	-7%	1%	-4%	4%
